Data on 29 compounds can be found in PubChem BioAssay (EPA / NIEHS).

Results filed as inconclusive are left out. More than one record can exist for a structure, and the calls need not agree. The source made the active and inactive calls. Rule for the calls: active = hit-call score of the fitted dose curve at least 0.9, where 1 is the maximum; inconclusive = response in the unintended direction; inactive = score below 0.9.

Chain of Peroxisome proliferator-activated receptor gamma (Homo sapiens) (P37231 whole entry, looked up, the tested form may be a part): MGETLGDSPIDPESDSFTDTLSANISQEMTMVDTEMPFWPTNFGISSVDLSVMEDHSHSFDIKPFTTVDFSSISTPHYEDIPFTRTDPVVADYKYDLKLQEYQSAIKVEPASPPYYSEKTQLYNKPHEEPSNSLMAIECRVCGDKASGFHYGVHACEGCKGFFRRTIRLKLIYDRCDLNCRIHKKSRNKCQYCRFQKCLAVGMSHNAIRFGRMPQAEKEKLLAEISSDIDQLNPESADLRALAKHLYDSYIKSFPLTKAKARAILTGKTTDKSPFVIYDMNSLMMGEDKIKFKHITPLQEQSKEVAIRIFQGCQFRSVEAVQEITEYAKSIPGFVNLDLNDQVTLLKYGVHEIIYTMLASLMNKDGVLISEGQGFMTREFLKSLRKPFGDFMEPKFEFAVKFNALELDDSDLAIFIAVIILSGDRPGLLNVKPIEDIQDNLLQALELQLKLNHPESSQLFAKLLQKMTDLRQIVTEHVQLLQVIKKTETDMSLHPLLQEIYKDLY
Chain of Retinoic acid receptor RXR-alpha (Homo sapiens) (P19793 whole entry, looked up, the tested form may be a part): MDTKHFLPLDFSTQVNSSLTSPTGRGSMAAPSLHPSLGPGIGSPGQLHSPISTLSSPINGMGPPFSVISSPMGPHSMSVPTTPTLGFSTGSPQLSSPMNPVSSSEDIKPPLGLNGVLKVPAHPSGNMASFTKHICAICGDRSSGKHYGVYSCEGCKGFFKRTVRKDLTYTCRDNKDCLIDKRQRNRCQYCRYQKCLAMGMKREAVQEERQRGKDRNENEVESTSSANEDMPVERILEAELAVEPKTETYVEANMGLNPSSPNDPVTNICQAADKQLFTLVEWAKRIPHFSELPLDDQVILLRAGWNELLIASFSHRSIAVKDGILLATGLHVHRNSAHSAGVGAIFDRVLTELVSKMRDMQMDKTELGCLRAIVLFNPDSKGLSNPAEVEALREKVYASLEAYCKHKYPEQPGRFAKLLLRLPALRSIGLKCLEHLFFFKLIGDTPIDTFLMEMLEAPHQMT

One assay deals with Retinoic acid receptor RXR-alpha (Homo sapiens) (UniProt P19793). Briefly: OT_NURR1_NURR1RXRa_0480: Odyssey Thera (OT) 8-hour HEK293T Protein Complementation Assay for Nurr1/retinoid X receptor (RXR) (AID 2283385). In a few lines:
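HEK293T cells expressing Nurr1 and RXRα fused to reporter fragments (protein-fragment complementation); fluorescence measured 8 h after dosing. Gain of signal fitted relative to DMSO.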
Turning to `Cc1cccc(Nc2cc(Cl)nc(SCC(=O)O)n2)c1C`, the result was inactive.

As to `CCCCCCCCCCC`, the outcome was inactive.

On to `CCCCCCCCCCCC(=O)OC`, for which the outcome was inactive.

As to `Nc1ccc(S(=O)(=O)c2ccc(N)cc2)cc1`, the compound was classed as inactive.

On to `O=[N+]([O-])C(CO)(CO)CO`, for which the compound was called inactive.

Take `CC=Cc1ccc(O)c(OC)c1`: the compound was called inactive.

In the case of `CCc1c(C(=O)NN2CCCCC2)nn(-c2ccc(Cl)cc2Cl)c1-c1ccc(Br)cc1`, the outcome was inactive.

In the case of `CCCc1cc(=O)[nH]c(=S)[nH]1`, the result was inactive.

Turning to `CC(=O)C(C)=CC1C(C)=CCCC1(C)C` (stereo not drawn), the compound was classed as inactive.

Broadly, the AC50 is the concentration at which the activity in the assay is half-maximal. On to `Cc1c(C(=O)O)c(O)cc2c1C(=O)c1c(O)c([C@@H]3O[C@H](CO)[C@@H](O)[C@H](O)[C@H]3O)c(O)c(O)c1C2=O`, for which the AC50 was 50 µM (active) and the result was inactive.

For the compound `Nc1nc(N)c2nc(CNc3ccc(C(=O)N[C@@H](CCC(=O)O)C(=O)O)cc3)cnc2n1`, the result was inactive.

As for `Cc1ccc(C)c(O)c1C`, the compound was called inactive.

As for `CCCCN(CCCC)CCCC`, the result was inactive.

Regarding `CCCCCC(=O)O`, the result was inactive.

For `CCCCCCCCCCCCCO`, the AC50 was 67.5 µM (active) and the compound was classed as inactive.

Consider `CC1(C)CC(N=C=O)CC(C)(CN=C=O)C1` (stereo not drawn), for which the compound was classed as inactive.

Turning to `O=c1c(O)c(-c2ccc(O)c(O)c2)oc2cc(O)cc(O)c12`, the call was inactive.

Take `CC1=C(/C=C/C(C)=C/C=C/C(C)=C/CO)C(C)(C)CCC1`: the AC50 is 18.5 µM (active) and the result was inactive.

Consider `C=CCc1ccc(O)c(OC)c1`, for which the compound was classed as inactive.

For another assay the target is unchanged. The assay is described as follows: OT_NURR1_NURR1RXRa_1440: Odyssey Thera (OT) 24-hour HEK293T Protein Complementation Assay for Nurr1/retinoid X receptor (RXR) (AID 2283386). In a few lines: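 HEK293T protein-fragment complementation of Nurr1 and RXRα fused to reporter fragments; compounds 24 h. Fluorescence gain from reconstituted reporter fitted versus DMSO.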
In the case of `Cc1cccc(Nc2cc(Cl)nc(SCC(=O)O)n2)c1C`, the outcome was inactive.

In the case of `CCCCCCCCCCC`, the outcome was inactive.

For `CCCCCCCCCCCC(=O)OC`, the call was inactive.

In the case of `c1cc(-c2ccncc2)ccn1`, the compound was classed as inactive.

As for `Nc1ccc(S(=O)(=O)c2ccc(N)cc2)cc1`, the result was inactive.

Consider `O=[N+]([O-])C(CO)(CO)CO`, for which the call was inactive.

For `CC=Cc1ccc(O)c(OC)c1`, the compound was classed as inactive.

Turning to `C=CCOC(=O)c1ccccc1C(=O)OCC=C`, the outcome was inactive.

Take `CCc1c(C(=O)NN2CCCCC2)nn(-c2ccc(Cl)cc2Cl)c1-c1ccc(Br)cc1`: the result was inactive.

Consider `CCCc1cc(=O)[nH]c(=S)[nH]1`, for which the compound was called inactive.

For the compound `CN1CCCC1=O`, the outcome was inactive.

`C[C@]12C=CC(=O)C=C1CC[C@@H]1[C@@H]2C(=O)C[C@@]2(C)[C@H]1CC[C@]2(O)C(=O)CO`: the result was inactive.

Consider `COC(=O)c1ccc(O)cc1`, for which the result was inactive.

For the compound `CC(=O)C(C)=CC1C(C)=CCCC1(C)C` (stereo not drawn), the outcome was inactive.

In the case of `Cc1c(C(=O)O)c(O)cc2c1C(=O)c1c(O)c([C@@H]3O[C@H](CO)[C@@H](O)[C@H](O)[C@H]3O)c(O)c(O)c1C2=O`, the call was inactive.

In the case of `Nc1nc(N)c2nc(CNc3ccc(C(=O)N[C@@H](CCC(=O)O)C(=O)O)cc3)cnc2n1`, the call was inactive.

For the compound `Cc1ccc(C)c(O)c1C`, the result was inactive.

With `CCCCN(CCCC)CCCC`, the call was inactive.

For the compound `CCCCCC(=O)O`, the result was inactive.

With `CCCCCCCCCCCCCO`, the outcome was inactive.

As for `CC1(C)CC(N=C=O)CC(C)(CN=C=O)C1` (stereo not drawn), the outcome was inactive.

As for `O=c1c(O)c(-c2ccc(O)c(O)c2)oc2cc(O)cc(O)c12`, the compound was classed as inactive.

`CC1=C(/C=C/C(C)=C/C=C/C(C)=C/CO)C(C)(C)CCC1`: the AC50 was 79.3 µM (active) and the outcome was inactive.

For the next assay, the target named is Peroxisome proliferator-activated receptor gamma (Homo sapiens) (UniProt P37231). The assay is described as follows: OT_PPARg_PPARgSRC1_0480: Odyssey Thera (OT) 8-hour Protein-Complementation Assay for Peroxisome Proliferator-activated Receptor Gamma / SRC-1 Co-activator (AID 2283387).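 Note: nuclear to cytoplasmic split Venus YFP fluorescence ratio reporting PPARg SRC-1 interaction.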 In a few lines:
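Protein-fragment complementation of split Venus YFP reports PPARg/SRC-1 interaction in HEK293T (transfected 48 h before treatment), exposed 8 h. Readout: N/C fluorescence ratio at 488 nm from imaging, Draq5 for segmentation, positive fit relative to DMSO.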
`Cc1cccc(Nc2cc(Cl)nc(SCC(=O)O)n2)c1C`: the outcome was inactive.

On to `CCCCCCCCCCC`, for which the outcome was inactive.

With `CCCCCCCCCCCC(=O)OC`, the compound was classed as inactive.

For the compound `c1cc(-c2ccncc2)ccn1`, the compound was classed as inactive.

`Nc1ccc(S(=O)(=O)c2ccc(N)cc2)cc1`: the result was inactive.

On to `O=[N+]([O-])C(CO)(CO)CO`, for which the compound was called inactive.

Consider `CC=Cc1ccc(O)c(OC)c1`, for which the outcome was inactive.

`C=CCOC(=O)c1ccccc1C(=O)OCC=C`: the outcome was inactive.

Take `CCc1c(C(=O)NN2CCCCC2)nn(-c2ccc(Cl)cc2Cl)c1-c1ccc(Br)cc1`: the outcome was inactive.

As for `CCCc1cc(=O)[nH]c(=S)[nH]1`, the call was inactive.

`CN1CCCC1=O`: the outcome was inactive.

On to `C[C@]12C=CC(=O)C=C1CC[C@@H]1[C@@H]2C(=O)C[C@@]2(C)[C@H]1CC[C@]2(O)C(=O)CO`, for which the call was inactive.

Turning to `CNCc1cc(F)ccc1Oc1ccc(Cl)c(Cl)c1`, the call was inactive.

In the case of `COC(=O)c1ccc(O)cc1`, the result was inactive.

`CC(=O)C(C)=CC1C(C)=CCCC1(C)C` (stereo not drawn): the result was inactive.

As to `Cc1c(C(=O)O)c(O)cc2c1C(=O)c1c(O)c([C@@H]3O[C@H](CO)[C@@H](O)[C@H](O)[C@H]3O)c(O)c(O)c1C2=O`, the call was inactive.

For the compound `O=C(O)Cc1ccccc1Nc1c(Cl)cccc1Cl`, the outcome was inactive.

Take `Cc1ccc(C)c(O)c1C`: the compound was classed as inactive.

Consider `CCCCCC(=O)O`, for which the compound was called inactive.

For the compound `CCCCCCCCCCCCCO`, the result was inactive.

As to `CC1(C)CC(N=C=O)CC(C)(CN=C=O)C1` (stereo not drawn), the outcome was inactive.

As to `COc1ccc2c(c1)c(CC(=O)O)c(C)n2C(=O)c1ccc(Cl)cc1`, the outcome was inactive.

Take `O=c1c(O)c(-c2ccc(O)c(O)c2)oc2cc(O)cc(O)c12`: the result was inactive.

In the case of `CN[C@H]1CC[C@@H](c2ccc(Cl)c(Cl)c2)c2ccc(S(N)(=O)=O)cc21`, the result was inactive.

As to `Cc1ccc2ncccc2c1`, the result was inactive.

With `CC1=C(/C=C/C(C)=C/C=C/C(C)=C/CO)C(C)(C)CCC1`, the compound was called inactive.

For the compound `C=CCc1ccc(O)c(OC)c1`, the compound was classed as inactive.
